This note sets out measurements from PubChem BioAssay AID493169 (National Center for Advancing Translational Sciences (NCATS), 2011).

The test in a line: CHOP2 Reporter Counterscreen Assay for Inhibitors of Ubiquitin-specific Protease USP2a.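 Further: activated enterokinase alone at 50 pM in a cell-free format rather than USP2a or CHOP2; nearly all actives have a fitted effect of over 55% in size.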 The settings on record: purified enterokinase, fluorogenic substrate, 485/531 nm; series mostly up to 38.3 µM. The gist of the method:
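Cell-free counterscreen with pre-activated enterokinase alone (50 pM final) in 20mM Tris-HCl pH 8.0, 2mM CaCl2, 2mM beta-mercaptoethanol, 0.05% CHAPS; compound preincubation 30 min RT, reporter substrate 25nM final, fluorescence read after 10 min (Ex 485/Em 531).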
Background: The purpose of a counterscreen is to sort out artefacts and off-target activity.

Each structure is given as a SMILES string. Results filed as inconclusive are left out. Where a call stands in place of a potency, no number is given. Active and inactive are the calls of the source. The call rests on the fitted dose curve; in most records, active means well fitted inhibition curve with a large enough effect; inconclusive means small, poorly fitted or top-dose-only effect; inactive means flat fitted curve, though single readings scatter.
Potency means the concentration at half of the fitted maximal effect.

Take `CC1=NN(c2ccc(C)cc2)C(=O)/C1=C/c1ccc(-c2cc([N+](=O)[O-])ccc2O)o1`: the Potency was 11.2 µM (active).

As to `CCn1nc(C(=O)N[C@@H](CCSC)c2nc3ccccc3[nH]2)c2ccccc2c1=O`, the Potency entry is “inactive”.

Turning to `COc1ccc(C2CC(=O)N3CN(c4ccccc4F)CSC3=C2C#N)cc1OC` (stereo not given), the Potency entry was “inactive”.

For `CCOC(=O)CN1C(=O)S/C(=C/c2ccc(O)c([N+](=O)[O-])c2)C1=O`, the Potency result was “inactive”.

As for `COCCn1nnnc1CN(CCc1ccccc1)Cc1cc2ccc(C)cc2[nH]c1=O`, the Potency entry is “inactive”.

For `CC1(C)CC(=O)C2=C(C1)NCN(CCCN1CCOCC1)C2`, the Potency result was “inactive”.

Turning to `CC12CN3CC(C)(CN(C1)C3c1ccc(Cl)cc1Cl)C2O` (stereo not given), the Potency entry is “inactive”.

In the case of `Nc1c(C(=O)Nc2ccc(Cl)cc2)oc2ccccc12`, the Potency result was “inactive”.

In the case of `CC(=O)C1=C(O)C(=O)N(c2nnn(C)n2)C1c1cccs1` (stereo not given), the Potency entry was “inactive”.

As to `Nc1c(C(=O)NC2CC2)sc2nc3c(c(-c4ccco4)c12)CC/C3=C/c1ccco1`, the Potency was 2.24 µM (active).

As to `CCC1SC2=NC(C)=C(C(=O)OCCOC)C(c3ccc(C(=O)OC)cc3)N2C1=O` (stereo not given), the Potency entry was “inactive”.

Take `CC(C)CC(=O)Nc1cccc(-c2nc3ccccc3o2)c1`: the Potency result is “inactive”.

On to `COc1ccccc1C1NC(c2ccccc2OC)C(C)C(=O)C1C` (stereo not given), for which the Potency result was “inactive”.

In the case of `c1ccc(Nc2c3c(nc4ncnn24)CCC3)cc1`, the Potency result was “inactive”.

Take `Cc1ccc(NC(=O)CN2C(=O)N/C(=C/c3ccco3)C2=O)cc1`: the Potency was 5.01 µM (active).

Regarding `Cc1nc(NC(C)C)c2cnn(CCc3ccccc3)c2n1`, the Potency entry was “inactive”.

For the molecule `CC(C)OCCCNC(=O)c1c(N)n(/N=C/c2ccccn2)c2nc3ccccc3nc12`, the Potency result is “inactive”.

Consider `CCOc1ccc2nc(NC(=O)Nc3ccccc3)sc2c1`, for which the Potency entry was “inactive”.

As for `CC(C)c1ccc(CCNC(=O)c2ccc([N+](=O)[O-])cc2)cc1`, the Potency entry was “inactive”.

In the case of `Oc1ccc(/C=N/NC(=S)N/N=C/c2ccc(O)cc2)cc1`, the Potency result was “inactive”.

For the molecule `CS(=O)(=O)c1ccc(C(=O)Nc2nc(-c3ccco3)c(-c3ccco3)s2)cc1`, the Potency entry is “inactive”.

`O=C1Nc2ccccc2SC(c2ccccc2)C1O` (stereo not given): the Potency is 7.94 µM (active).

With `O=C(OCC(=O)N1CCCCC1)c1cc2ccccc2cc1O`, the Potency result is “inactive”.

With `Cc1ccccc1C(=O)Nc1ccc2nc3n(c(=O)c2c1)CCC3`, the Potency entry was “inactive”.

As for `c1ccc(-c2nc3nc4ccccc4nc3n2Cc2ccco2)cc1`, the Potency result is “inactive”.
